# Experimental data reported in PubChem BioAssay AID1527 (The Scripps Research Institute Molecular Screening Center, 2009).
# About 2,600 (0.9%) of roughly 290,000 compounds were called active.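 The calls were made as follows: active = inhibition above the mean of all tested compounds plus 3 SD, cutoff set per screening run (cut at about 7.5% in these data); inactive = the rest.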 What follows is part of a selection rich in actives, with near analogues and random picks from the rest.
# Test system: VIM-2 metallo-beta-lactamase (Pseudomonas aeruginosa)
# Test: inhibition of VIM-2 nitrocefin hydrolysis – biochemical, epi-absorbance readout, Pseudomonas aeruginosa enzyme, primary screen (AID 1527);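 also: red hydrolysis product quenches plate fluorescence so inhibitors raise well fluorescence; 0% = enzyme with DMSO and 100% = DMSO without enzyme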
# Details: purified VIM-2, nitrocefin hydrolysis, epi-absorbance fluorescence; at 5.6 µM; active compounds read high
row,Structure (SMILES),inhibition
1,O=C(CCCN1C(=O)c2cccc3cccc(c23)C1=O)N1CCN(Cc2ccc3c(c2)OCO3)CC1,4.6% (inactive)
2,Cc1cccn2c(=O)c3cc(C(=O)NC4CCCCC4)sc3nc12,8.99% (active)
3,CN1C(=O)c2cccc3c(N)ccc(c23)C1=O,50.1% (active)
4,Cc1nn(C)cc1N1C(=O)c2cccc3c(N)ccc(c23)C1=O,21.7% (active)
5,c1ccc(-c2cc(-c3nnc4sc(-c5ccccn5)nn34)[nH]n2)cc1,6.5% (inactive)
6,CCN(CC)CCNc1ccc(Cl)cc1[N+](=O)[O-],0.16% (inactive)
7,CCn1c(Cc2ccc(OC)cc2)nnc1SCC(=O)Nc1ccc(N2CCOCC2)cc1,-1.86% (inactive)
8,Cc1ccc(Cl)cc1-c1ccc(/C=N/n2cnnc2)o1,27.4% (active)
9,COc1ccc(/C=N/Nc2nc3ccccc3o2)cc1OC,-2.44% (inactive)
10,Cc1cccn2cc(-c3cccc(S(=O)(=O)N4CCCCC4)c3)nc12,-0.51% (inactive)
11,Cc1cc(C)c2nc3nc(C)cc(C)c3c(N)c2c1,23.4% (active)
12,Cc1ccc(N/N=C2\COC(C)(C)CC2=O)cc1,-2.64% (inactive)
13,FC(F)(F)c1nnc2c3ccccc3c(Cl)nn12,4.08% (inactive)
14,CC(C)(C)CC(=O)Nc1nnc(SCC(=O)NCc2cccs2)s1,20.2% (active)
15,Cc1ccc(NC(=O)C2CC2c2ccccc2)cc1 (stereo not drawn),-1.58% (inactive)
16,O=C(NCCN1CCN(Cc2ccccc2)CC1)c1cc2c(=O)[nH]c3ccccc3c2s1,7.06% (inactive)
17,CCOC(=O)C1(c2ccccc2)NC(c2ccc(N(C)C)cc2)C2C(=O)N(C)C(=O)C21 (stereo not drawn),-1.25% (inactive)
18,CCCCNC(=O)c1ccccc1NC(=O)C1=C(C)OCCS1,-1.59% (inactive)
19,CN1CCN(CCCNC(=O)c2cc3c(=O)oc4ccccc4c3s2)CC1,7.83% (active)
20,Brc1cc(/C=N/n2cnnc2)oc1Br,-2.87% (inactive)
21,CCn1c(SCc2cccc(C(=O)O)c2)nnc1-c1ccc(Cl)cc1,-1.15% (inactive)
22,CCn1c(=N)c(C(=O)NCCCOC)cc2c(=O)n3cccc(C)c3nc21,10.5% (active)
23,CN1CCN(Cc2c(C(=O)N3CCc4ccccc4C3)nc3ccc(Cl)cn23)CC1,1.36% (inactive)
24,COCCCC1CCN(C(=O)C2CCC(=O)N(C3CCCCCC3)C2)CC1 (stereo not drawn),-3.17% (inactive)

row,Structure (SMILES),inhibition
1,O=C1c2ccccc2C(=O)N1c1cccc2ccccc12,-0.93% (inactive)
2,Cc1ccccc1NC(=O)C1CCN(C(=O)NC2CCCCC2)CC1,-1.56% (inactive)
3,O=C(CCC1CCCN(C(=O)c2ccc(F)c(F)c2)C1)N1CCN(c2ccccn2)CC1 (stereo not drawn),-0.15% (inactive)
4,C/C(N)=C(/C#N)C(=O)COC(=O)C1=NN(c2ccccc2)C(=O)CC1,-2.51% (inactive)
5,Cc1nn2c3cc(N4CCOCC4)ccc3nc2c2ccccc12,10.9% (active)
6,COc1ccc(CNc2cc(C)cc(C)c2)cc1OC,-0.65% (inactive)
7,CCOC(=O)N1CCN(C(=O)C2CCN(S(=O)(=O)c3cc(Cl)ccc3OCC)CC2)CC1,-1.98% (inactive)
8,O=c1[nH]c(-c2ccccc2)c(-c2ccccc2)[nH]1,13.9% (active)
9,CCOC(=O)c1oc2c(CN3CCN(C)CC3)c(O)ccc2c(=O)c1-c1ccc(Br)cc1,2.09% (inactive)
10,CCOC(=O)C1(Cc2ccccc2C)CCCN(C(=O)CCc2c(C)noc2C)C1 (stereo not drawn),0.38% (inactive)
11,CN(C)c1ccnc2sc(C(=O)c3ccccc3)c(N)c12,-2.05% (inactive)
12,Cc1ccc2cc(/C=N/Nc3ccc(C(=O)O)cc3)c(Cl)nc2c1,1.26% (inactive)
13,O=C(N/N=C/c1cccc([N+](=O)[O-])c1)C1CC(=O)N(c2ccc(Br)cc2)C1 (stereo not drawn),-1.97% (inactive)
14,COc1ccc(-c2csc3ncnc(N4CCN(S(=O)(=O)c5ccccc5C#N)CC4)c23)cc1,-2% (inactive)
15,COc1ccc(N(CC(=O)Nc2cccc3ccccc23)S(C)(=O)=O)c(OC)c1,-2.25% (inactive)
16,CC(=O)c1cccc(NC(=O)COc2ccc(S(=O)(=O)N3CCOCC3)cc2)c1,-2.94% (inactive)
17,CC(=O)c1ccc(Cc2ncc(C(F)(F)F)cc2Cl)s1,-0.62% (inactive)
18,COc1ccc(-n2c(-c3ccc(OC)c(OC)c3)n[nH]c2=S)cc1,9.11% (active)
19,CN(C)C(=O)c1coc2nc3ccccc3nc12,-2.21% (inactive)
20,COc1ccc(CNC(=O)c2cc(C(=O)C3CC3)c[nH]2)cc1,-2.31% (inactive)
21,CCC(C(=O)NC1CCCCC1)N(C(=O)c1snc(C(N)=O)c1N)c1ccc(OC)cc1OC (stereo not drawn),-1.99% (inactive)
22,Cn1c2ccccc2c(=O)c2c(O)cccc21,16.8% (active)
23,CCCCn1c(SCC(=O)N2CCOCC2)nc2c1c(=O)n(C)c(=O)n2C,1.45% (inactive)
24,C=CCOc1cccc(C2NC(=O)c3ccccc3O2)c1 (stereo not drawn),-2.16% (inactive)

row,Structure (SMILES),inhibition
1,O=C1N=C(N2CCc3ccccc3C2)S/C1=C\c1ccc(O)cc1,0.39% (inactive)
2,Brc1ccccc1C1N=C(c2ccccc2)NO1 (stereo not drawn),-2.78% (inactive)
3,CCN(CC)CCN1C(=O)C2C(C(=O)Nc3ccc(Br)cc3)C3C=CC2(O3)C1C(=O)NC1CCCCC1 (stereo not drawn),-0.9% (inactive)
4,CCC(=O)N1c2ccc(S(=O)(=O)NCc3ccco3)cc2CC1C (stereo not drawn),-0.12% (inactive)
5,CC(Oc1cc2oc(=O)c3c(c2cc1Cl)CCCC3)C(=O)NCc1ccncc1 (stereo not drawn),7.79% (active)
6,Cc1cc(OCC(=O)Nc2c(C)n(C)n(-c3ccccc3)c2=O)ccc1[N+](=O)[O-],-4.47% (inactive)
7,CC(C)c1ccc2oc(=O)cc(CN3CCN(Cc4ccccc4)CC3)c2c1,-0.17% (inactive)
8,CCOCCn1c(-c2ccccc2)nc2ccccc21,-2.42% (inactive)
9,CN1C(=O)/C(=C\c2cc(Br)cs2)c2ccccc21,0.8% (inactive)
10,COCCCNC(=O)[C@H]1N2C(=O)c3ccccc3C2SC1(C)C (stereo partly drawn),0.11% (inactive)
11,Cc1ccc(C(=O)N/C(=C\c2ccc(F)cc2)C(=O)NCCN2CCOCC2)cc1,-0.14% (inactive)
12,CC(=O)NC(CC(=O)Nc1cccc(S(=O)(=O)N2CCCC2)c1)c1ccccc1 (stereo not drawn),-3.12% (inactive)
13,COC(=O)c1ccc(-c2noc(CN(Cc3ccccn3)CC3CCCO3)n2)cc1 (stereo not drawn),19.8% (active)
14,CNC[C@H](CC1CCCCC1)NC[C@H](NCCC1CCCC1)[C@H](C)O,2.09% (inactive)
15,C=CCOc1cccc(C2C(C(=O)c3ccc(C)o3)=C(O)C(=O)N2CCCn2ccnc2)c1 (stereo not drawn),-2.31% (inactive)
16,N=c1oc2ccccc2cc1C(=O)NCc1ccccc1,-0.7% (inactive)
17,CC1CCCCC1NC(=O)CCS(=O)(=O)c1ccc2c(c1)NC(=O)CO2 (stereo not drawn),-1.17% (inactive)
18,COc1ccccc1NC(=O)C1CCN(C(=O)c2ccc(C(C)(C)C)cc2)CC1,-0.92% (inactive)
19,COc1ccc(Cl)cc1C(=O)NNC(=O)c1nc2nc(C)cc(C)n2n1,10.3% (active)
20,CCN(CCn1cccn1)Cc1nc(-c2ccc(C(=O)OC)cc2)no1,0.55% (inactive)
21,Cc1ccc2cc(/C=N/NC(=O)[C@@H]3CCCN3)c(Cl)nc2c1,10.3% (active)
22,CCn1cc(CN2CCC(C(=O)Nc3cccc(-c4cccc(Cl)c4)c3)CC2)c(C)n1,-1.75% (inactive)
23,Cc1c(OC(C)C(=O)N[C@@H](Cc2ccccc2)C(=O)O)ccc2c3c(c(=O)oc12)CCCC3 (stereo partly drawn),6.52% (inactive)
24,CN(Cc1ccco1)S(=O)(=O)c1nnc(NC(=O)c2ccccc2)s1,-2.48% (inactive)

row,Structure (SMILES),inhibition
1,CN1CCN(c2ccc(NC(=O)c3ccc4c(c3)[nH]c(=O)n4Cc3ccc(F)cc3)cc2)CC1,17.6% (active)
2,COc1ccc(OCCn2ccnc2C)cc1,0.01% (inactive)
3,O=C(NCCCc1ccccc1)C1CCC(=O)N(CCc2ccc(Cl)cc2)C1 (stereo not drawn),-1.97% (inactive)
4,O=C(NCCCN1CCOCC1)c1cnn2c(-c3ccccc3)cc(-c3ccccc3)nc12,23.4% (active)
5,O=C(COc1ccc(-n2cnnn2)cc1)Nc1ccccc1Cl,0.31% (inactive)
6,Cc1ccc(NS(=O)(=O)c2ccc3c(c2)NC(=O)CO3)cc1,-3.86% (inactive)
7,CC(C)n1c(=O)[nH]c2cc(C(=O)Nc3ccccc3)ccc21,-0.68% (inactive)
8,CNC(=O)c1ccsc1NC(=O)c1ccc(S(=O)(=O)N2CCc3ccccc32)cc1,-1.27% (inactive)
9,O=C(NCCCc1ccccc1)C(=O)NCC1OCCN1S(=O)(=O)c1ccccc1 (stereo not drawn),-2.36% (inactive)
10,O=C1c2ccccc2C(=O)c2c1cccc2N1CCN(CCO)CC1,8.84% (active)
11,Clc1ccc(CN2CCCCCC2)cc1Cl,-2.14% (inactive)
12,COCCCNC(=S)N(CCN(C)C)Cc1cc2cc3c(cc2[nH]c1=O)OCCO3,1.43% (inactive)
13,CC1(C)Cc2c(sc(NC(=O)C(=O)NCC3CCCO3)c2C(=O)O)CO1 (stereo not drawn),-1.53% (inactive)
14,O=C(NCCN1CCOCC1)c1cc(-c2cccs2)nc2ccccc12,-0.14% (inactive)
15,O=C(Oc1c(-c2ccco2)oc2ccccc2c1=O)c1cccnc1,0.08% (inactive)
16,O=c1oc2ccccc2c(NC2CCCCC2)c1NS(=O)(=O)c1ccc(Cl)cc1,-2.68% (inactive)
17,O=C(COc1ccc2c3c(c(=O)oc2c1)CCC3)NC1CCCCC1,-1.01% (inactive)
18,COc1ccc2nc(/N=C(\N)NC(=O)Nc3ccccc3)nc(C)c2c1,-0.81% (inactive)
19,Cc1nn(-c2ccccc2)c(C)c1NC(=O)COc1ccc(Cl)cc1Cl,-1.49% (inactive)
20,C=CCn1c(-c2ccccc2OCC)n[nH]c1=S,25.3% (active)
21,C/C(=N\Nc1ncc(Cl)cc1Cl)c1cccs1,-1.51% (inactive)
